Laboratory results: PubChem BioAssay AID2685 (National Center for Advancing Translational Sciences (NCATS), 2010)
Screen size: about 320,000 compounds; about 2,100 (0.66%) were called active. About 53% were inconclusive and are not listed. Calls come from the whole dose curve; as a rule, active = well fitted inhibition curve with a large enough effect in the signal ratio, with a control signal flat (not every such curve was filed as active); inconclusive = small, poorly fitted or top-dose-only effect, or effect the other way, or a change in a side signal; inactive = flat fitted curve, though single readings scatter; the % refers to the signal ratio. Many of the other results were omitted from the sample, so actives are more common in it than they were.

Test: qHTS Assay for Lipid Storage Modulators in Drosophila S3 Cells;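 for cell number change: cells counted by Cell Tracker Red CMTPX staining in the red channel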; for lipid storage change, negative = inhibition: % is set by controls: 0 for no effect and ±100 for the full control effect
Settings: BODIPY lipid droplet fluorescence, 18-24 h, cells fed with added oleic acid; cell number change: measured here: cell count max response; series mostly up to 46.1 µM; lipid storage change, negative = inhibition: at the top concentration
Outline: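 Drosophila S3 cells got compounds at several concentrations plus oleic acid (400 uM solution). Laser-scanning cytometry with 488 nm excitation read lipid droplets at 500-530 nm and cells at 575-640 nm. Percent activity was relative to 20 uM Triacsin C.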
Potency is the fitted concentration of half-maximal effect.

Row | Structure (SMILES) | lipid storage change, negative = inhibition | cell number change | Potency | outcome
1 | O=C(NCc1c(Cl)cccc1Cl)c1ccc2nnsc2c1 | 0.193% (inactive) | 12.5% | – | –
2 | COC(=O)c1ccc(NC(=O)CSc2nc(=O)n3cccc(C)c3n2)cc1 | 8.53% (inactive) | -5.09% | – | –
3 | Cc1cccc(C)c1NC(=S)N1CCC(N(C)CC2CCCO2)CC1 (configuration not stated) | – | -14.4% | 20.6 µM (active) | –
4 | COc1cc(NC(=O)Cc2ccccc2)ccc1NC(=O)c1ccccc1 | – | 5.29% | 23.1 µM (active) | –
5 | Nc1nc(COc2ccc(F)cc2Cl)nc(N2CCCCC2)n1 | – | – | – | inactive
6 | O=C(NN(C(=O)C1CC1)c1nc2ccccc2s1)C1CC1 | – | 4.43% | – | inactive
7 | O=c1cc(-c2ccc3c(c2)OCCO3)oc2ccc(Cl)cc12 | – | 12.3% | – | inactive
8 | NC(=O)c1ccsc1NC(=O)COC(=O)COc1ccccc1F | 8.92% (inactive) | -3.04% | – | –
9 | O=C(NCCNC1CCCCC1)c1ccco1 | 10.1% (inactive) | 17.5% | – | –
10 | O=C(Nc1ccccn1)c1onc2c1CCCC2 | 0.434% (inactive) | – | – | –
11 | CCOc1ccc(Cl)cc1S(=O)(=O)N1CCCC1 | – | 23.3% | – | inactive
12 | Cc1cccc(NC(=O)C(c2ccccc2Cl)N2CCOCC2)c1 (configuration not stated) | 2.74% (inactive) | 14.2% | – | –
13 | CCO[C@@H]1OC(C(=O)N2CCN(Cc3ccccc3)CC2)=C[C@H](C2CC2)[C@H]1CCCO | – | 7.31% | – | inactive
14 | CCN1C(=O)[C@H]2[C@@H](c3ccc(-c4ccc(OC)cc4)cc3)N[C@@](CC(C)C)(C(=O)OC)[C@H]2C1=O | -25.2% (inactive) | 12.8% | – | –
15 | O=c1oc2ccc(F)cc2c2c1C1O[C@](c3ccsc3)(Cc3c1ccc1ccccc31)O2 | 17.6% [at 9.22 µM] (inactive) | 2.65% | – | –
16 | O=C(O)CN1C(=O)CSc2ccccc21 | -0.578% (inactive) | 2.34% | – | –
17 | COc1nc(OC)nc(N2CCC(C(=O)Nc3cccc4c3CCCC4)CC2)n1 | 20.9% (inactive) | -6.45% | – | –
18 | COc1ccc(C(=O)c2sc(Nc3ccccc3)c(C(=O)Nc3ccc(OC)c(OC)c3)c2N)cc1 | 9.9% (inactive) | -20% | – | –
19 | CCCCC[C@H](O)/C=C/[C@@H]1[C@@H](C/C=C\CCCC(=O)OC)[C@@H](O)C[C@H]1O | 1.11% (inactive) | 2.9% | – | –
20 | Cc1ccc(S(=O)(=O)NC(=O)Nc2ccc(OC(F)F)cc2)cc1 | -3.81% (inactive) | 7.38% | – | –
21 | O=C(O)c1ccc(S(=O)(=O)/N=C2\C=C(Nc3ccccc3F)C(=O)c3ccccc32)cc1 | – | 2.14% | 6.51 µM (active) | –
22 | O=CN1CCN(C(=O)C(=O)c2cn(CC(=O)N3CCCCC3)c3ccccc23)CC1 | 5.33% (inactive) | 4.31% | – | –
23 | O=c1c2nnn(-c3ccc(Br)cc3)c2ncn1Cc1ccccn1 | 14.2% (inactive) | 17.2% | – | –
24 | Cc1ccc(C(=O)NCC(c2ccco2)N2CCCCC2)s1 (configuration not stated) | 0.161% (inactive) | 20.8% | – | –
25 | COc1cc(C2CC(c3cccs3)=NN2C(=O)CCl)ccc1OC(F)F (configuration not stated) | – | 6.96% | 11.6 µM (active) | –
26 | CCN(CC)S(=O)(=O)c1ccc2oc(C(=O)NC3CC3)c(C)c2c1 | – | -10.9% | – | inactive
27 | COc1ccc2c(c1)c1nnc(SCC(=O)NC3CC3)nc1n2C | – | -8.55% | 1.46 µM (active) | –
